# From the supplement of paper PMC12494721
# Structures can show the parent of a compound that is named as a salt.
# Test system: Ruminococcus gnavus DSM 108212
# Experiment: fold change of 2-Phenylethylamine concentration vs plate DMSO controls (fold change (ratio)); higher = more amine produced, active = hit call of the paper (significant change in both replicates, either direction)
# Conditions: incubation time: 27 h, anaerobic, 37 °C;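 for the amine columns active = adjusted P below 0.05 in both replicates with a change the same way and a mean fold change under 0.8 or over 1.25; inactive = the rest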
# In short: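 Amines were quantified by LC–triple-quadrupole MS in dynamic MRM mode against external calibration curves, with drift correction within each batch. The samples were whole anaerobic mGAM cultures of four gut bacterial strains, grown for 27 h at 37 °C in 80 µL wells and extracted with cold acetonitrile/methanol with 0.1% formic acid, then centrifuged. Values are reported as fold change over DMSO controls on the same plate. The mean of 2 biological replicates is given.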
row,Compound,fold change of 2-Phenylethylamine concentration
1,CC(N)(Cc1ccc(O)c(O)c1)C(=O)O (configuration not stated) [(L) Methyldopa] (20 µM),1.26 (active)
2,CN[C@@H]1[C@H](O[C@H]2[C@H](O[C@H]3[C@H](O)[C@@H](O)[C@H](N=C(N)N)[C@@H](O)[C@@H]3N=C(N)N)O[C@@H](C)[C@]2(O)C=O)O[C@@H](CO)[C@H](O)[C@H]1O [Streptomycin sulfate] (20 µM),0.994 (inactive)
3,CCOC(=O)c1ccc(OC(=O)CCCCCNC(=N)N)cc1 [Gabexate mesilate] (20 µM),0.776 (inactive)
4,NS(=O)(=O)c1cc(C(=O)O)c(NCc2ccco2)cc1Cl [Furosemide] (20 µM),0.964 (inactive)
5,CC(C)(Oc1ccc(Cl)cc1)C(=O)O [Clofibric acid] (20 µM),1 (inactive)
6,Cc1ccc(C(C)NC(=O)[C@@H](NC(=O)OC(C)C)C(C)C)cc1 (some centres not stated) (20 µM),1.07 (inactive)
7,COC(c1ccccc1)(c1ccccc1)[C@H](Oc1nc(C)cc(C)n1)C(=O)O [Ambrisentan] (20 µM),1.01 (inactive)
8,CN1CCN(CCCN2c3ccccc3Sc3ccc(C(F)(F)F)cc32)CC1 [Trifluoperazine dihydrochloride] (20 µM),0.964 (inactive)
9,C[N+](C)(CCOc1ccccc1)Cc1ccccc1.O=C([O-])c1cc2ccccc2cc1O [Bephenium hydroxynaphthoate] (20 µM),1.06 (inactive)
10,c1ccc2cc3c(ccc4ccccc43)cc2c1 [Benz[a]anthracene] (20 µM),1.3 (inactive)
11,C[C@H]1C[C@H]2[C@@H]3CCC4=CC(=O)C=C[C@]4(C)[C@@]3(F)[C@@H](O)C[C@]2(C)[C@@]1(O)C(=O)CO [Betamethasone] (20 µM),0.968 (inactive)
12,NC[C@H]1O[C@H](O[C@H]2[C@H](O[C@@H]3O[C@H](CO)[C@@H](O)[C@H]3O)[C@@H](O)[C@H](N)C[C@@H]2N)[C@H](N)[C@@H](O)[C@@H]1O [Ribostamycin sulfate salt] (20 µM),1.03 (inactive)
13,CCOC(=O)C1=C[C@]2(CC)CCCN3CCc4c(n1c1ccccc41)[C@@H]32 [Vinpocetine] (20 µM),0.972 (inactive)
14,CCOC1O[C@H]([C@@H](COCc2ccccc2)OCc2ccccc2)[C@H](OCc2ccccc2)[C@H]1O (some centres not stated) [Tribenoside] (20 µM),0.961 (inactive)
15,NCCCC[C@H](N[C@@H](CCc1ccccc1)C(=O)O)C(=O)N1CCC[C@H]1C(=O)O [Lisinopril] (20 µM),0.943 (inactive)
16,CC(C)(C)NC[C@H](O)c1ccc(O)c(CO)c1 [Levalbuterol hydrochloride] (20 µM),0.861 (inactive)
17,O=C(CCCl)NCc1ccccc1 [Beclamide] (20 µM),1.03 (inactive)
18,Cc1onc(-c2ccccc2Cl)c1C(=O)N[C@@H]1C(=O)N2[C@@H]1SC(C)(C)[C@@H]2C(=O)O [Cloxacillin sodium salt] (20 µM),0.0503 (active)
19,CCN1CCCC1CNC(=O)c1cc(S(N)(=O)=O)ccc1OC (configuration not stated) [Sulpiride] (20 µM),1.06 (inactive)
20,CCOc1ccc(NC(N)=O)cc1 [(4-Ethoxyphenyl)urea] (50 µM),0.947 (inactive)
21,O=C1OC(CN2CCOCC2)CN1/N=C/c1ccc([N+](=O)[O-])o1 (configuration not stated) [Furaltadone hydrochloride] (20 µM),0.929 (inactive)
22,Cc1cc(N)c2ccccc2[n+]1CCCCCCCCCC[n+]1c(C)cc(N)c2ccccc21 [Dequalinium dichloride] (20 µM),0.921 (inactive)
23,Cc1ccc(C(=O)c2ccc(CC(=O)O)n2C)cc1 [Tolmetin sodium salt dihydrate] (20 µM),0.913 (inactive)
24,CCCSc1nc(N[C@@H]2C[C@H]2c2ccc(F)c(F)c2)c2nnn([C@@H]3C[C@H](OCCO)[C@@H](O)[C@H]3O)c2n1 [Ticagrelor] (20 µM),0.802 (inactive)
25,CNc1ncnc2c1ncn2[C@@H]1O[C@H](CO)[C@@H](O)[C@H]1O [N6-methyladenosine] (20 µM),1.01 (inactive)
26,Cc1c(N(C)CS(=O)(=O)O)c(=O)n(-c2ccccc2)n1C [Dipyrone sodium salt] (20 µM),1 (inactive)
27,CN(c1nccc(=O)[nH]1)C1CCN(c2nc3ccccc3n2Cc2ccc(F)cc2)CC1 [Mizolastine] (20 µM),0.967 (inactive)
